# Compound activity deposited in PubChem by National Center for Advancing Translational Sciences (NCATS).
# This is a sample that favours compounds with a hit; in the whole collection about 6.5% have one here.
# Marburg entry inh: qHTS for inhibitors of binding or entry into cells for Marburg Virus | Marburg virus pseudotyped entry inhibition, cell reporter | Potency, µM (highest dose often 37.8 µM), inactives show at the top dose activity change, negative = inhibition, usual class: inhibitors | hit rate 1.8% among 300,000 | AID 540276, 2011; calls by dose curve; tested in HEK293 cells; also: potency is read from the fitted curve at half-maximal effect
# FMDV antiviral: High Throughput Screening for Foot and Mouth Disease Virus Antivirals; FMDV antiviral cell-based qHTS; Potency, µM (top dose mostly 57.9 µM), for inactives: at the highest dose activity change, negative = inhibition, usual class: inhibitors; hit rate 1.2% among 410,000; AID 1159524, 2015; calls by dose curve; tested in HEK293T cells; also: read-out not given here; potency is read from the fitted curve at half-maximal effect; nearly all actives have a fitted effect of over 45% in size
# Vaccinia mCherry: qHTS for Stage-Specific Inhibitors of Vaccinia Orthopoxvirus: mCherry Reporter Primary qHTS. Vaccinia virus mCherry reporter infection, fluorescence. AID 720579, 2013. hit rate 0.63% among 310,000. Potency, µM (series often up to 36.5 µM), inactives show at the top dose activity change, negative = inhibition, hits mostly inhibitors; calls by dose curve; tested in A549 cells; also: potency is read from the fitted curve at half-maximal effect; nearly all actives have a fitted effect of over 35% in size
# HCMV inh: qHTS Assay for inhibitors of the human cytomegalovirus (HCMV); HFF cells, HCMV-luciferase reporter, 72 h; active compounds read low; activity change, negative = inhibition, % at 57.5 µM; hit rate 4.5% among 410,000; in the data active = activity change below about -60%; inconclusive = no clear call, values can overlap the other calls; inactive = above about -39%
#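 Inhibition of viral replication was scored as loss of reporter luminescence in HFFs infected with HCMV-luciferase (MOI 1 PFU/cell) for 72 h; compounds tested at 2 doses, normalized to buffer and Salinomycin controls.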
# Vaccinia Venus: qHTS for Stage-Specific Inhibitors of Vaccinia Orthopoxvirus: Venus Reporter Primary qHTS | AID 720580, 2013 | Potency, µM (highest dose often 36.5 µM), without a hit: top-dose activity change, negative = inhibition, hits mostly inhibitors | Vaccinia virus Venus reporter expression, fluorescence | hit rate 0.46% among 330,000; calls by dose curve; tested in A549 cells; also: potency is read from the fitted curve at half-maximal effect; nearly all actives have a fitted effect of over 30% in size
# Lassa entry inh: qHTS for Inhibitors of binding or entry into cells for Lassa Virus; Potency, µM (series often up to 37.9 µM), without a hit: at the highest dose activity change, negative = inhibition, most hits filed as inhibitors; Lassa virus pseudotype entry inhibition, cell reporter; hit rate 1.2% among 300,000; calls by dose curve; tested in HEK293 cells; also: potency is read from the fitted curve at half-maximal effect; nearly all actives have a fitted effect of over 50% in size
# Starred values were filed as active, the others as inactive; i = inactive; u = inconclusive; x = no result shown; + = active, no number; ! = repeats disagree; [ ] = remark or other dose. % is scaled to controls: 0 for no effect and ±100 for the full control effect.
SMILES,Marburg entry inh,FMDV antiviral,Vaccinia mCherry,HCMV inh,Vaccinia Venus,Lassa entry inh
O=C(Cn1c(=O)c2cccn2c2ccccc21)NCc1cccc(F)c1,1%[46.1 µM],6%,i,u,-11%,2%[46.1 µM]
CCCCc1cc(=O)oc2c(C)c(OCC(=O)N3C[C@H]4C[C@@H](C3)c3cccc(=O)n3C4)ccc12,x,-1%,17%,-8,3%,x
O=C(NNC(=O)c1ccccc1OCc1ccccc1)c1ccccc1O,-23%[46.1 µM],8%,7.1µM*,-88*,u,-2%[46.1 µM]
CC1(C)CC(=O)c2c(O)cc(OCc3ccc(Br)cc3)cc2O1,u,14%,x,-109*,x,10%
Cc1nc(Nc2nc3ccccc3o2)nc2c1CCC2,7.3µM*,u,x,-29,x,u
COC(=O)C1=C(C)N(Cc2ccccc2)C(=NCc2cccc(C(F)(F)F)c2)N[C@H]1c1cccc(F)c1,x,40µM*,u,-98*,13µM*,x
O=C1NC(=O)C(=Cc2ccc(-c3ccc(Cl)cc3)o2)C(=O)N1,x,32µM*,-16%,x,u,x
COc1ccc(C2=CC(=O)N(Nc3ccccc3)C2=O)cc1,u,u,-9%,-9,-9%,-6%
COC(=O)[C@@H]1[C@@H](CO)[C@@H]2Cn3c(cccc3=O)[C@H]1N2Cc1ccccc1OC,x,x,x,19,x,x
NC(=O)Cc1nc(-c2ccc([N+](=O)[O-])cc2)cs1,-1%[46.1 µM],-3%,-14%,-93*,-9%,1%[46.1 µM]
CC(C)(C)OC(=O)NCc1ccc(CNC(=O)c2ncn(Cc3ccccc3)c2C(=O)NCc2ccc(CNC(=O)OC(C)(C)C)cc2)cc1,x,-23%,-12%,4,-7%,x
COc1cccc(C2C(=O)N(C3CCCCC3)CC(=O)N2Cc2ccc(Cl)cc2)c1 (stereo not drawn),x,1%,-13%,-68*,-9%,-15%[46.1 µM]
CC(=O)Nc1ccc(S(=O)(=O)NCCC(=O)N2CCN(C(c3ccccc3)c3ccccc3)CC2)cc1,5%,u,-2%,u,-15%,0.32µM*
Cc1ccc(C2c3c(-c4ccccc4O)n[nH]c3C(=O)N2Cc2ccncc2)cc1 (stereo not drawn),u,18%,x,-39,x,-15%
Cn1c(Sc2nc3ccccc3n2C)nc2ccccc21,u,-13%,x,-95*,x,u
COc1ccc(N2CCN(/C(=N\S(=O)(=O)c3ccc(C)cc3)Nc3nc(C)cc(C)n3)CC2)cc1,-17%,23%,x,-1,x,8.2µM*
Nc1ncnc2c1ncn2C1CCCO1 (stereo not drawn),u,-22%,-26%[87.9 µM],-73*,-3%,u
C[C@]12CC[C@@H]3c4ccc(O)cc4[C@@H](O)C[C@H]3[C@@H]1CC[C@@H]2O,-4%,x,x,x,x,-19%
COc1ccc(NC(=O)CCC2CCCCC2)cc1S(=O)(=O)N1CCCCC1,u,-12%,u,-82*,-25%,u
Cc1ccc(CNC(=O)CSc2c3c(nc4ccc(Cl)cc24)CCCC3)cc1,-1%[46.1 µM],-12%,-20%,-17,-22%,20%[46.1 µM]
COc1cccc(CNS(=O)(=O)c2cc(Br)ccc2Br)c1,x,25%,-6%,-5,-17%,-8%[46.1 µM]
CCOC(=O)[C@]12Cc3cc(C)ccc3[C@H]1N(CCC(=O)OC)C(=O)c1ccccc12,x,14µM*,u,-110*,u,x
CN(N)c1ccc2c(C(F)(F)F)cc(C(F)(F)F)nc2n1,23%[46.1 µM],-4%,-54%,u,-5%,11%
Cc1nn(-c2ccccc2)c(C)c1NC(=O)COc1ccccc1C#N,x,-5%,-5%,-35,-6%,x
CCOc1ccc(S(=O)(=O)NCc2ccncc2)cc1,u,-14%,x,-96*,x,u
SMILES,Marburg entry inh,FMDV antiviral,Vaccinia mCherry,HCMV inh,Vaccinia Venus,Lassa entry inh
CCOc1ccc(NC(=O)Cn2c(=O)n(CCCCC(=O)NCc3ccc4c(c3)OCO4)c(=O)c3ccccc32)cc1,-12%[46.1 µM],u,u,-76*,u,u
COC(=O)c1[nH]c2c(c1C)C(=O)CC(c1ccccc1)C2 (stereo not drawn),u,x,-9%,-69*,u,u
COc1ccc2nc(NC(=O)Nc3ccccc3)sc2c1,u,17%,u,24,-29%,u
Clc1ccc(OCc2nnc(SCc3nc4ccccc4[nH]3)n2Cc2ccco2)cc1,u,u,x,-80*,x,u
CCN1CCN(C(=O)c2cc(NC(=O)COC)cc3nc(-c4ccncc4)n(C)c23)CC1,x,-9%,-10%,x,1%,x
CC(=O)N1c2ccc(S(=O)(=O)NCC3CCC(C(=O)Nc4cc(C)ccn4)CC3)cc2CC1C (stereo not drawn),5%[46.1 µM],u,-20%,-91*,u,2%[46.1 µM]
Cc1ncc2c(c1CNC(=O)c1ccccc1F)CCN(C(=O)c1ccccc1-n1cccn1)C2,x,-14%,-13%,x,-3%,x
O=C(O)c1cccc(Nc2ccc3nonc3c2[N+](=O)[O-])c1,x,-11%,x,-3,x,x
CCC(C(=O)NNC(=O)c1cnccn1)c1ccccc1 (stereo not drawn),u,-10%,u,-29,-20%,-17%
COc1cc(OC)c(OC)cc1/C=C/c1ccc2ccccc2[n+]1C,x,x,-14%,x,27%,x
COc1ccc(CCNc2oc(COc3ccccc3Cl)nc2C#N)cc1OC,x,20µM*,-28%,19,-22%,x
Cc1cnc(-n2ncc(C(=O)N[C@H]3CCCCNC3=O)c2C2CC2)nc1-c1cccs1,x,-8%,-11%,x,-5%,x
Cc1c(N2C(=O)/C(=C\c3ccc(N(C)C)cc3)N(C)C2=S)c(=O)n(-c2ccccc2)n1C,-25%,-19%,i,-65*,168%,-1%
Cc1cc(Br)ccc1NC(=O)C1(S(=O)(=O)c2ccc(Cl)cc2)CC1,-3%[46.1 µM],-19%,2%,13,3%,9%[46.1 µM]
COc1ccccc1CCc1nc2ccccc2n1C1CCN(C(=O)c2cc(C)nn2C)CC1,x,-7%,-8%,x,-1%,x
CCC(=O)N1CCN(c2ccc(NC(=O)COc3ccccc3[N+](=O)[O-])cc2)CC1,x,28µM*,x,-21,x,x
O=C(CCl)N(C1CCCC1)C1CCS(=O)(=O)C1 (stereo not drawn),u,-17%,u,-83*,u,u
Cc1ccc2c(c1)Cc1nc3ccccc3nc1-2,6.3µM*,-72%,i,67,-6%,u
CCCCN(CC)CCNC(=O)c1cc2c(=O)n(C)c3ccccc3c2s1,7.9µM*,-10%,u,150,-8%,u
O=C(NC(c1ccccc1)c1cc(Cl)c2cccnc2c1O)c1cccnc1 (stereo not drawn),-23%,x,x,-100*,x,-14%
COc1ccccc1CNC(=O)CCNS(=O)(=O)c1ccc2c(c1)CCCC(=O)N2,x,-24%,5%,8,6%,18%[46.1 µM]
CCn1c(=S)sc2c(=O)n(CC(=O)Nc3ccccc3C(F)(F)F)c(C)nc21,x,-20%,x,39,x,x
